In all, about 310,000 compounds went through this assay and about 14,000 (4.5%) showed an effect of 50% or more. Effects have a minus sign here. For the sample, strong results were picked, then their nearest neighbours and some compounds at random.
Target: human ether-à-go-go-related gene (hERG) potassium channel (human, UniProt Q12809)
Test: primary screen, population patch clamp on CHO cells stably expressing hERG; higher = less effect of the substance
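Also: peak tail current of the secondary pulse compared with the same well before compound.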

human ether-à-go-go-related gene (hERG) potassium channel, sequence (Q12809 whole entry, looked up): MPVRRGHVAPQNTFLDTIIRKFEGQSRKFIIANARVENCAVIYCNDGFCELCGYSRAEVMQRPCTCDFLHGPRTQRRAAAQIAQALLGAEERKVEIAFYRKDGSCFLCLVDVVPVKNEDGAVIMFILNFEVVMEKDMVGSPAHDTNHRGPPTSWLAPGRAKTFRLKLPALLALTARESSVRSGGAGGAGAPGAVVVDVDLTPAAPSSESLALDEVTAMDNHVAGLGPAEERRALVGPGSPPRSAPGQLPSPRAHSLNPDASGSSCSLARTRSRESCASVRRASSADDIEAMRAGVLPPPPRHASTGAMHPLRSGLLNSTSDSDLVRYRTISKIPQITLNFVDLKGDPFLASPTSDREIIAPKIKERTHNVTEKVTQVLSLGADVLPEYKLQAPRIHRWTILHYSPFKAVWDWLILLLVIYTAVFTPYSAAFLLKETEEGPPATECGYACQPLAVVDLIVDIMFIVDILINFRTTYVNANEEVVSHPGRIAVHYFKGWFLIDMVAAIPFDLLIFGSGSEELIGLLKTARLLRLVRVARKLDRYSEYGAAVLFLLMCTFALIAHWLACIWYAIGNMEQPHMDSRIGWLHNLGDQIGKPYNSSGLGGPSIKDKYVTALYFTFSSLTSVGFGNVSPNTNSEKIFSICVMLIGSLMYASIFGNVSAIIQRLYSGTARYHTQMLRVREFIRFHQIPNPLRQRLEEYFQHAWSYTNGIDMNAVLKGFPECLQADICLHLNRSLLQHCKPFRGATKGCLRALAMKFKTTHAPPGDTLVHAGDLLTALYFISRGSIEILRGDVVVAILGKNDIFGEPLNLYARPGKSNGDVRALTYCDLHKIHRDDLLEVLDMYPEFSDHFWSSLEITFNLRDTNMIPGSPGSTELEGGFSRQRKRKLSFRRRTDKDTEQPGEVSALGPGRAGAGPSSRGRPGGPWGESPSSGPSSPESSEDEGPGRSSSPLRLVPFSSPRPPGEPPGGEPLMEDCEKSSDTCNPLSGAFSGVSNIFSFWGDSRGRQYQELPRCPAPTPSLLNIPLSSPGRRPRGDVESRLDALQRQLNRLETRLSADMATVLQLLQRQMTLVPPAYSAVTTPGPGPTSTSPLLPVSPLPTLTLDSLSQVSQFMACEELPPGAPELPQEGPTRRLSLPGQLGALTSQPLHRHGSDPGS

SMILES | hERG current change (%, negative = inhibition) at 10uM
Cc1ccc(-c2ccc(=O)n(CCC(=O)N3CCN(c4ccccc4)CC3)n2)cc1 | -49.1%
CCCCOc1ccc(NC(=O)CN2CCN(CC)CC2)cc1.Cl | -15.9%
CCOc1ccc(CN2CCN(C(=O)c3cccc(F)c3)CC2)cc1.O=C(O)C(=O)O | -62%
O=C(Nc1cc(Cl)cc(Cl)c1)N1CCN(C(=O)C2CCCO2)CC1 (stereo not drawn) | -26.4%
CCCn1ncc2c(Nc3ccc(C)c(C)c3)ncnc21 | -25.2%
Cc1ccc(N2CC(C(=O)N3CCN(C(=O)c4ccco4)CC3)CC2=O)cc1 (stereo not drawn) | -71.7%
COc1ccc(CN(C)CC(O)COC(c2ccc(OC)cc2)c2ccc(OC)cc2)cc1 (stereo not drawn) | -77.2%
CCN(CC)c1ccc(NC(=O)COc2ccc(N(C)S(=O)(=O)c3cccs3)cc2)cc1 | 8.15%
CCN(C(=O)c1ccc(S(=O)(=O)N2CCC(C)CC2)cc1)C1CCS(=O)(=O)C1 (stereo not drawn) | 7.87%
COc1ccc(N2CC(C(=O)N3CCN(c4ccccc4)CC3)CC2=O)cc1 (stereo not drawn) | -41.6%
CCOC(=O)c1c(C)[nH]c(C)c1C(=O)C(Cc1ccccc1)N(C)C.Cl (stereo not drawn) | 4.71%
COc1ccc2c(C)c(CCC(=O)NC3CC3)c(=O)oc2c1C | 14.4%
CC(=O)Nc1cccc(C(=O)OCCCOc2ccc(F)cc2)c1 | 18.8%
C=CCN(CC=C)CCCOc1ccccc1C(=O)OC.O=C(O)C(=O)O | -72.4%
COCCN(CC(=O)Nc1cccc(C)c1C)C(=O)c1ccc2ccccc2n1 | -0.121%
O=C(c1cc(C2CC2)nn1-c1ccccc1)N1CCN(S(=O)(=O)c2cccc(F)c2)CC1 | -28.1%
COc1cccc(C(=O)C2CCCN(Cc3ccc(F)cc3)C2)c1 (stereo not drawn) | -18.6%
COc1ccc(/C=C(\NC(=O)c2ccc([N+](=O)[O-])cc2)C(=O)N2CCOCC2)cc1 | -75%
Cc1ccc(Oc2ccccc2/C=C/C(=O)O)cc1 | 14.6%

SMILES | hERG current change (%, negative = inhibition) at 10uM
Cc1ccccc1OCCC(=O)OCC(=O)Nc1cc(S(=O)(=O)N2CCOCC2)ccc1Cl | -27.8%
c1ccc(-c2ncc3ccccn23)cc1 | -3.24%
Cc1nc2ncccn2c1-c1csc(Nc2cccc(C(=O)O)c2)n1 | 5.55%
COC(=O)c1cc(Cl)nc2ccccc12 | -7.89%
CCN1CCN(c2ccc(S(=O)(=O)N3CCCCC3)cc2NC(=O)Cc2ccc(OC)cc2)CC1 | -60.1%
Cc1cc(C(=O)COC(=O)CN(C)S(=O)(=O)c2ccc(Cl)cc2)c(C)n1CC1CCCO1 (stereo not drawn) | -55.2%
O=C(c1ccc(C(F)(F)F)cc1)C1CCCN(C(=O)CN2CCCC2=O)C1 (stereo not drawn) | 0.525%
CCOC(=O)c1oc2ccc(/C=N/O)c(Cl)c2c1C | 37.3%
CC1(C)Nc2ccccc2C(=O)N1c1ccccc1 | 20.5%
Cc1cccc(NC(=O)c2cnn(-c3ccc(F)cc3)c2C2CCNCC2)c1C.Cl | -9.71%
COc1ccc(N/C(C)=C2/C(=O)C(=O)N(CCO)C2c2ccc(Br)cc2)cc1 (stereo not drawn) | -49%
N#Cc1nc(-c2ccco2)oc1NCCN1CCOCC1 | 7.46%
CCN1CCc2c(sc(NC(=O)c3ccc(S(=O)(=O)N4CCOCC4)cc3)c2C(=O)OC)C1.Cl | -42.2%
O=C1c2ccc([N+](=O)[O-])cc2C(=O)N1c1ccc([N+](=O)[O-])cn1 | 14.5%
CC(C)CNC(=O)NC(=O)COC(=O)c1cc(F)cc(F)c1 | -4.56%
O=C(/C(=N\Nc1ccc(Br)cc1)Sc1nnnn1-c1ccccc1)c1ccccc1 | 13.8%
COc1cc(NC(=O)c2ccccc2)c(OC)cc1NC(=O)CN1C(=O)NC2(CCCCC2)C1=O | -70.3%
O=C(C1CC(=O)N(c2ccccc2)C1)N1CCN(c2ccccc2)CC1 (stereo not drawn) | -29%
CCNc1nc(NCC)nc(N/N=C/c2ccc(OC)cc2)n1 | 6.24%

SMILES | hERG current change (%, negative = inhibition) at 10uM
N#CSc1ccc2oc(C3=NCCN3)cc2c1 | 0.521%
O=C(C1=C(O)C(=O)N(CC2CCCO2)C1c1ccc(Cl)cc1)c1ccco1 (stereo not drawn) | 12.3%
COc1cc(OC)c2ccc(=O)oc2c1C(CC(=O)N1CCOCC1)c1ccc2c(c1)OCO2 (stereo not drawn) | -0.731%
COc1ccc(CCNC(=O)CSc2nn3c(=O)c(C)nnc3s2)cc1OC | 6.31%
FC(F)(F)c1cccc(OCCN2CCN(Cc3ccccc3)CC2)c1.O=C(O)C(=O)O | -40.8%
CCCNC(=O)N1[C@H]2CC[C@@H]1C(C(=O)OC)=C(c1ccc(OC(F)(F)F)cc1)C2 | -27.4%
Nc1c2c(nc3ccc(Br)cc13)N(Cc1ccccc1)CC2 | -43.5%
CCC(C)(C)n1nnnc1C(C(C)C)N(Cc1cccnc1)Cc1ccco1 (stereo not drawn) | -2.92%
CCOC(=O)COc1c(OC)cc(Cl)cc1C1Nc2ccccc2C(=O)N1c1cccc(C)c1 (stereo not drawn) | -8.45%
CCN(CC)CCn1c2c(c(SCC(=O)Nc3ccc(C)c(F)c3)nc1=O)CCC2 | -63.8%
O=C(O)CC(NS(=O)(=O)c1cccc2nsnc12)c1ccc(F)cc1 (stereo not drawn) | -17.2%
COc1ccc(O)c(CN2CCC(n3nccc3NC(=O)c3ccccc3Cl)CC2)c1 | -40.6%
Cn1c(=O)cc(SCC(=O)NCCN2CCN(c3ccccc3F)CC2)c2cc(Cl)ccc21 | -54.1%
O=C(CSc1ccc2nnc(-c3cccnc3)n2n1)Nc1cccc(F)c1 | -43.6%
CCOC(=O)c1ccc(NC(=S)N(CCCN2CCCC2)Cc2cccs2)cc1 | -67.5%
O=C(NCCN1CCOCC1)c1cc(-c2ccc(Br)cc2)on1 | -22%
Cc1ccc(C(=O)OCC(=O)Nc2ccccc2)cc1NC(=O)c1ccco1 | -4.37%
COc1ccccc1N1CCN(C(=O)c2c(-c3c(Cl)cccc3Cl)noc2C)CC1 | 2.17%
Cc1nn(C(C)C(=O)NCCN2CCCCCC2)c(=O)c2nn(-c3ccccc3)c(C)c12 (stereo not drawn) | 21.6%
